From PubChem BioAssay AID2110 (National Center for Advancing Translational Sciences (NCATS), 2009)
Results filed as inconclusive are left out. Entries that show only a call come without a potency. The source made the active and inactive calls. The call rests on the fitted dose curve; in most records, active means well fitted curve in either direction with a large enough effect; inconclusive means small, poorly fitted or top-dose-only effect; inactive means no such curve, though single readings can be large or run the other way.

Target: Lysosomal alpha-glucosidase (Homo sapiens) (UniProt P10253)
Assay: Confirmation of Inhibitors and Activators of Purified Human alpha-Glucosidase Using an Alternate Red Fluorescent Susbtrate
Excerpt: NIH Chemical Genomics Center [NCGC]
NIH Molecular Libraries Probe Production centers Network [MLPCN]
Assay Submitter (PI): Wei Zheng
Alpha-glucosidase is responsible for hydrolysis of terminal, non-reducing 1,4-linked alpha-D-glucose residues with release of alpha-D-glucose. It is a lysosomal hydrolase that is required for the degradation of a small percentage (1-3%) of cellular glycogen in human. Deficiency of this enzyme results in glycogen-storage disease type II (GSDII), also referred to as Pompe disease, an autosomal recessive disorder. Structurally normal glycogen is accumulated in lysosomes and cytoplasm in affected patients, primarily in muscle tissues. Excessive glycogen storage within lysosomes may interrupt normal functioning of other organelles and leads to cellular injury. […]
This is a fluorogenic enzyme assay with resorufin-alpha-D-pyranoside as the substrate and recombinant human alpha-glucosidase as the enzyme preparation. Upon the hydrolysis of this fluorogenic substrate, the resulting product, resorufin, can be excited at 573 nm and emits at 610 nm which can be detected by a standard fluorescence plate reader. […] The AC50 values were determined from concentration-response data modeled with the standard Hill equation. […]
(6) Detect the assay plate in a ViewLux plate reader (PerkinElmer) with Ex=365 nm and Em=440nm. […]

SMILES | Potency
CC[C@@]1(O)C(=O)OCc2c1cc1n(c2=O)Cc2cc3ccccc3nc2-1 | inactive
Cc1c2ccncc2c(C)c2c1[nH]c1ccccc12 | 35.5 µM (active)
